Measured potencies and affinities stand elsewhere. Activity calls are given as the source filed them.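 How the source made its calls: active means compounds lowering cell ATP signal whose fitted half-maximal concentration is at most twice the top tested dose; inconclusive means flat curve with 30 to 70% signal loss, or poor fit; inactive means the rest.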
Assay: viability loss in HEK293T cells – cell-based, CellTiter-Glo luminescence, dry powder, set 6, cytotoxicity control, dose response (AID 651949)
Details: CellTiter-Glo ATP luminescence, 48 h; series mostly up to 26 µM

## c1ccc(CSc2nnc(-c3ccccc3)o2)cc1
  outcome: inactive

## Clc1ccc(-c2nnc(SCc3ccccc3)o2)cc1
  outcome: inactive
